# Measurements reported in PubChem BioAssay.
# The list shows a part of the results. A number with no mark means an inactive call. Activity calls are given as the source filed them.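 Rule for the calls: active = mean inhibition over three repeats above a set limit taken from the earlier primary screen (cut at about 38% in these data); inactive = the rest.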
# Biological target: COUP transcription factor 2 (Homo sapiens) (UniProt P24468)
# Assay: retest of COUP-TFII reporter suppressors – cell-based, luciferase reporter, HEK293, triplicate, confirmation (AID 687008);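 note: 100% = cells given the luciferase reporter alone without the COUP-TF2 vector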
# Conditions: HEK293 NGFI-A luciferase reporter, luminescence; at 8.5 µM; hits give high values
# Sequence of COUP transcription factor 2 (Homo sapiens) (P24468 whole entry, looked up): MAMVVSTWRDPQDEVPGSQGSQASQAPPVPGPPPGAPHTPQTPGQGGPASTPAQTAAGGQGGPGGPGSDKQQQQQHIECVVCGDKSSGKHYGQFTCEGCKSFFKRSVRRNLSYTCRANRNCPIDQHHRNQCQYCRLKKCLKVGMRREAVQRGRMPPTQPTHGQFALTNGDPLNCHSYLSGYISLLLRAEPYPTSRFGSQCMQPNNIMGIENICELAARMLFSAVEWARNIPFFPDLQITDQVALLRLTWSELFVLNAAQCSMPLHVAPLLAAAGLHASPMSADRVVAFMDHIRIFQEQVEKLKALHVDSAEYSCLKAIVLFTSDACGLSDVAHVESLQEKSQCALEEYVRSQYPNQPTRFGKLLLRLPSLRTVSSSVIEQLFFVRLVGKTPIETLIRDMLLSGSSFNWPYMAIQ
row,SMILES,inhibition
1,Cc1nc(C(=O)NCc2ccccc2)sc1C1(C)CC(c2cccnc2)=NO1 (centres undefined),6.06%
2,O=C(Nc1ccc(S(=O)(=O)N2CCOCC2)cc1)C1CCN(S(=O)(=O)c2ccc(Cl)cc2)CC1,12.2%
3,Cc1ccccc1OCC(=O)Nc1ccc(N2CCN(C(=O)C(C)C)CC2)c(Cl)c1,10.5%
4,COc1ccc(NC(=O)C2Cc3c(-c4cccc(NC(C)=O)c4)ccnc3O2)cc1OC (centres undefined),14.6%
5,Cc1ccc(CNC(=O)Nc2nnc([C@H]3C[C@H](O)[C@@H](CO)O3)s2)cc1,11.2%
6,Cc1ccc(Nc2nc(CSc3nnc(-c4ccncc4)n3-c3ccccc3C)cs2)cc1,11.9%
7,O=C(Nc1ccc(S(=O)(=O)NCC2CCCO2)cc1)c1ccc(F)cc1 (centres undefined),13.8%
8,c1ccc(Cc2ccc(OCCn3ccnc3)cc2)cc1,9.96%
9,NS(=O)(=O)c1ccc(CCNc2nc(C(F)(F)F)nc3ccccc23)cc1,0.16%
10,CN(C(=O)c1cccc(NC(=O)Cc2cccc([N+](=O)[O-])c2)c1)C1CCCCC1,1.83%
11,NS(=O)(=O)c1ccc(CCNC(=O)c2ccc(Cl)c(S(=O)(=O)N3CCCCCC3)c2)cc1,39.1% (active)
12,CCOC(=O)N1CCN(C(=O)C[C@@H]2C(=O)N(CCc3ccc(Cl)cc3)C3=CCCC[C@]32C(=O)OCC)CC1,9.27%
13,COc1ccc(OC)c(CNC(=O)Cn2nc(C)c3c(C)n(-c4ccc(C)cc4)nc3c2=O)c1,51.1% (active)
14,CN(c1cccc(NC(=O)c2ccc(CN3CCc4ccccc4C3)cc2)c1)S(C)(=O)=O,41.2% (active)
